A word on the AC50: it is the concentration giving half of the maximal activity seen.

Some structures have more than one record in an assay (separate samples or runs), and their calls can disagree. Active and inactive are the calls of the source. Rule for the calls: active = hit-call score of the fitted dose curve at least 0.9, where 1 is the maximum; inactive = score below 0.9.

This assay is described as follows: CCTE_Shafer_MEA_dev_mutual_information_norm: CCTE's Neural Network Formation Assay for Mutual Information Normalization, Shafer Lab (AID 2284091).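 For AC50: potency is for a decrease in mutual information relative to DMSO.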 The procedure:
CCTE_Shafer_MEA_dev assay is conducted using Axion Biosystems 48 well microelectrode array (MEA) plates and Maestro recording system. Each well of the MEA plate contains a grid of 16 microelectrodes embedded in the culture surface. Electrically active cells, such as neurons, can be cultured over the electrodes, and electrical activity in these cells can be recorded extracellularly. The spontaneous firing of neurons is captured from each electrode on a microsecond timescale providing both temporally and spatially precise data. […] The CCTE_Shafer_MEA_dev assay uses primary cultures of rat cortical neurons. Recordings are made on days post-plating 5, 7, 9 and 12. As these cultures mature over time, neural networks develop functional activity and form cohesive networks in which electrical activity can be highly coordinated. CCTE_Shafer_MEA_dev_mutual_information_norm is 1 of 19 assay components of the CCTE_Shafer_MEA_dev assay. It is a measure of shared information between electrodes during a recording in a microelectrode array (MEA) using Axion Biosystems Maestro 768 channel amplifier with the AxIS adaptive spike detector. To collapse across multiple recordings made on days post-plating 5, 7, 9 and 12, the trapezoidal area-under-the-curve of the component is calculated.Data from the assay component CCTE_Shafer_MEA_dev_mutual_information_norm was analyzed into 1 assay endpoint. This assay endpoint, CCTE_Shafer_MEA_dev_mutual_information_norm, was analyzed in the negative analysis fitting direction relative to DMSO as the negative control and baseline of activity. Using a type of functional reporter, gain or loss-of-signal activity can be used to understand electrical activity.
On the day prior to culture, each well was coated thoroughly with 150 uL of 0.05% polyethyleneimine (PEI, Sigma Cat P3143) in 50 mM HEPES (Sigma Cat H7523) at a pH of 8. The plate was incubated at 37C for one hour. PEI was rinsed out with 500 uL of sterile water three times. Plates were stored at 4C until the day of culture. This culture was plated at a seeding density of 1.5 x 10^5 cells/well on a 48-well MEA plate, prepared as described above. Cells were administered via a 25 uL media/laminin ([…]; Sigma Cat L2020-1MG) drop directly onto the microelectrode array, as adding the cells with the laminin results in better attachment than pre-coating with laminin. After 2 hours, an additional 475 uL of cortical media was added and the cells returned to the incubator. Exposure starts at day 0 of plating and is continued over twelve days of network development until the experiment is terminated. Cells are fed with fresh medium on DIV 5 and 9, following the recordings on those days. The entire volume of media in the well is exchanged and any vehicle or compound treatment is renewed. Complete details are found in OP-NHEERL/ISTD/SBB/TJS/2015-03-r0 (available on request, email shafer.tim@epa.gov). Measurement of the electrical activity is non-invasive, and recordings can be made from the same plate over multiple different days of the culture. In cortical neurons, this allows for the measurement of extracellular action potentials over the period during which networks form in the MEA plate.
For the compound `O=S(=O)(c1ccc(O)cc1)c1ccc(O)cc1`, the outcome was inactive.
The same measure, in the same setting: in the case of `CC(O)C(F)(F)C(F)(F)F` (stereo not given) it was “inactive”; in that of `c1ccc(OP(Oc2ccccc2)Oc2ccccc2)cc1`, “inactive”.
Consider `CCOP(=S)(OCC)SCSCC`, for which the AC50 was 4.04 µM (active) and the compound was classed as inactive.
Take `OCC(F)(F)OC(F)(F)C(F)(F)OC(F)(F)C(F)(F)OC(F)(F)CO`: the compound was classed as inactive.
Still for that read-out and setting: in the case of `O=C(O)C(F)(F)C(F)(F)C(=O)O` it was “inactive”; in that of `O=C(O)C(F)(OC(F)(F)C(F)(F)C(F)(F)F)C(F)(F)F` (stereo not given), “inactive”.
For the compound `CO/N=C(/C(=O)OC)c1ccccc1COc1ccccc1C`, the AC50 is 0.454 µM (active).
In the case of `O=C(O)C=CC(F)(C(F)(F)F)C(F)(F)F`, the compound was classed as inactive.
The same measure, in the same setting: in the case of `OCC(F)(F)OC(F)(F)C(F)(F)OC(F)(F)C(F)(F)OC(F)(F)F` it was “inactive”; in that of `CC(C)(C)c1ccccc1OP(=O)(Oc1ccccc1)Oc1ccccc1`, “inactive”; in that of `CCCCC(CC)COC(=O)c1c(Br)c(Br)c(Br)c(Br)c1C(=O)OCC(CC)CCCC` (stereo not given), “inactive”.
On the same count and under the same terms, in the case of `CCC1(c2ccccc2)C(=O)N=C(O)NC1=O` (stereo not given) it was “inactive”.
Same read-out and setting: for `CCCCC(CC)COP(=O)(Oc1ccccc1)Oc1ccccc1` (stereo not given) the value was “inactive”.
With `O=P(Oc1ccccc1)(Oc1ccccc1)Oc1ccccc1`, the outcome was inactive.
For the compound `O=C(O)C1C(C(=O)O)C2(Cl)C(Cl)=C(Cl)C1(Cl)C2(Cl)Cl` (stereo not given), the compound was called inactive.
Same read-out and setting: in the case of `OCC(F)(F)OC(F)(F)C(F)(F)OC(F)(F)CO` it was “inactive”; in that of `O=P1(N(CCCl)CCCl)NCCCO1` (stereo not given), “inactive”.
Consider `CCOc1ccc(C(C)(C)COCc2cccc(Oc3ccccc3)c2)cc1`, for which the AC50 was 3.09 µM (active).
On to `ClC1=C(Cl)C2(Cl)C3C(Cl)C(Cl)CC3C1(Cl)C2(Cl)Cl` (stereo not given), for which the AC50 was 7.75 µM (active).
The same measure, in the same setting: for `C=CC(=O)OCC(F)(F)C(F)F` the value was 5.12 µM (active).
As for `O=C(O)C(F)(F)OC(F)(F)C(F)(F)OC(F)(F)C(=O)O`, the compound was called inactive.
With `c1cc2c3c(cccc3c1)CC2`, the outcome was inactive.
Still for that read-out and setting: for `O=C(O)C(F)(F)OC(F)(F)C(F)(F)OC(F)(F)F` the value was “inactive”.

The values above are taken from PubChem BioAssay (EPA / NIEHS).
